# Laboratory results: PubChem BioAssay AID651784 (National Center for Advancing Translational Sciences (NCATS), 2012)
# Inconclusive results are not listed. Active and inactive are the calls of the source. Calls come from the whole dose curve; as a rule, active = well fitted inhibition curve with a large enough effect; inconclusive = small, poorly fitted or top-dose-only effect; inactive = no such curve, though single readings can be large or run the other way.
# Assay: Acumen qHTS Assay for Inhibitors of the mTORC1 Signaling Pathway in MEF (Tsc2-/-, p53-/-) Cells: Hit Validation;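 note: phospho-rpS6 Ser235/236 immunofluorescence normalized to propidium iodide cell count; nearly all actives have a fitted effect of over 65% in size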;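 for activity change, negative = inhibition: cells exposed to compound for 24 hours; plate controls were DMSO for no effect and 7.5 nM rapamycin control for full effect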
# Details: Acumen imaging; activity change, negative = inhibition: at 37.3 µM (top of the series)
# Potency is the fitted concentration of half-maximal effect.
Compound,"activity change, negative = inhibition [%]",Potency
CCCCOC(=O)c1ccc(NC(=O)c2ccc3c(c2)CCN3S(=O)(=O)c2ccccc2)cc1,-14.2,–
CC(=O)Nc1cccc(NC(=O)C(=O)NCCc2sc(-c3ccccc3)nc2C)c1,–,0.329 µM (active)
CCOCc1cc(CN2CCN(c3ccccc3OC)CC2)c(O)c2ncccc12,–,5.21 µM (active)
CN1CCN(C2(CNC(=O)COc3ccc(C(C)(C)C)cc3)CCCCC2)CC1,–,14.7 µM (active)
COc1cc(Cl)c(C)cc1NC(c1ccccc1)c1nnc(-c2ccccc2Cl)o1 (stereo not drawn),-9.11,–
CC(C)Cc1ccc(S(=O)(=O)N2CCC(c3ccncc3)CC2)cc1,–,4.65 µM (active)
COc1ccc(NC(=O)c2c(NC(=O)COc3ccccc3)sc3c2CCC(C)C3)cc1 (stereo not drawn),6.92,–
CN(Cc1ccccc1)C(=O)CSc1c2c(nc3ccc(Cl)cc13)CCCC2,9.63,–
CCN1CCN(C(=O)Cn2ncc3c4ccccc4n(Cc4c(C)cc(C)cc4C)c3c2=O)CC1,-17.5,–
CCn1c(CC2C(=O)N(C)c3ccc(Br)cc32)nc2ccccc2c1=O (stereo not drawn),-27,–
COc1ccc2c(c1)CC(C(=O)Nc1cc(Cl)ccc1C)CO2 (stereo not drawn),-12.5,–
CC1C(=O)Nc2ccc(S(=O)(=O)Nc3ccccc3Br)cc2NC1=O (stereo not drawn),8.5,–
COc1ccc(NC(=O)CCS(=O)(=O)c2nc(-c3cccs3)cc(C(F)(F)F)n2)cc1OC,-87.3,–
Brc1ccc(Nc2c3c(nc4nncn24)CCC3)cc1,7.81,–
COc1ccc(-c2n[nH]c3c2C(c2ccc(O)cc2)N(c2ccc(Br)cc2)C3=O)cc1 (stereo not drawn),2.17,–
COCc1oc2ccc(NS(=O)(=O)c3ccc(C)cc3)cc2c1C(=O)OC,-61.3,–
CCN1CCN(c2ccc(NS(=O)(=O)c3c(C)nc4sccn4c3=O)cc2Cl)CC1,-78.4,–
CC(C)OCCCn1c(=O)c2ccccc2n2c(-c3ccc(F)cc3)nnc12,17.3,–
CCS(=O)(=O)c1ncc(Cl)c(C(=O)Nc2ccc(S(=O)(=O)N(C)c3ccccc3)cc2)n1,–,1.47 µM (active)

Compound,"activity change, negative = inhibition [%]",Potency
COc1cc(C(=O)N(CCCN(C)C)c2nc3c(OC)cccc3s2)cc(OC)c1OC,19.6,–
COc1ccc(-c2nc(S(=O)(=O)c3ccc(Cl)cc3)c(N3CCCCCC3)o2)cc1,2.12,–
Cc1nn(C(C)C(=O)NC2CCCCC2)c(=O)c2c1sc1ccccc12 (stereo not drawn),-2.94,–
COc1ccccc1CNC(=O)CCCn1c(=O)c2cccn2c2ccccc21,-1.89,–
CCCCS(=O)(=O)c1oc(-c2cccs2)nc1S(=O)(=O)c1ccc(F)cc1,–,3.69 µM (active)
O=C(Nc1ccc2oc(-c3ccc4ccccc4c3)nc2c1)c1cc(Br)ccc1Cl,–,9.27 µM (active)
Cc1ccc(S(=O)(=O)c2nc(-c3cccs3)oc2SCC(=O)Nc2cc(C)cc(C)c2)cc1,-132,–
Cc1ccc(NC(=O)COc2ccc(-c3nn(C)c(=O)c4ccccc34)cc2)c(C)c1,-44.6,–
CCCCOc1ccccc1C1CC(=O)Nc2ccc3ccccc3c21 (stereo not drawn),-10.2,–
CCOc1ccc(Nc2nc(N)c(C(=O)c3ccccc3Cl)s2)cc1,-95,–
COc1cccc(-c2nc(SCC(=O)NCC3CCCO3)c(-c3ccc(F)cc3)[nH]2)c1 (stereo not drawn),-3.33,–
C=CCc1c(C)nc2nc(SCC(=O)Nc3ccc(C)c(C)c3)nn2c1C,-88.7,–
CS(=O)(=O)N(CC(=O)NCCc1ccccc1)c1cc(C(F)(F)F)ccc1Cl,30.3,–
Cc1ccc(C)c(NC(=O)Nc2cc3c(cc2N2CCCCC2)n(C)c(=O)n3C)c1,3.56,–
COc1ccc(-c2nnc(SCC(=O)NCc3ccccc3)nc2-c2ccc(OC)c(OC)c2)cc1OC,–,18.5 µM (active)
CCOc1c(Br)cc(C2CC(=O)Nc3cc4c(cc32)OCO4)cc1OC (stereo not drawn),-47.7,–
COc1ccc2c(CNCCc3cccs3)c(C(=O)O)n(Cc3ccc(F)cc3Cl)c2c1,-51.9,–
Cc1ccc2nc(-c3cccc(NC(=O)c4cccc5ccccc45)c3)oc2c1,-72.4,–
COc1ccccc1NC(=O)c1sc(-c2ccc(Cl)cc2)cc1N,1.3,–
